Source: article PMC4552634, “A New Set of Chemical Starting Points with Plasmodium falciparum Transmission-Blocking Potential for Antimalarial Drug Discovery” (PLoS ONE, 2015)
Like-named read-outs stand apart in the source and are kept apart here. Hit rate of the full screen: of about 13,000 compounds, about 3,200 (25%) showed an effect of 50% or more. Some of the results follow.

Test system: P. falciparum stage V gametocytes
Set-up: BacTiter-Glo ATP luminescence viability of purified stage V gametocytes in 384-well plates, per cent inhibition versus DMSO

SMILES | % Inhibition (48 h, 5 µM; inhibitor) [%] | % Inhibition (48 h, 5 µM, inhibitor) [%]
O=C(Nc1ccc(Cl)cc1)c1ccc(CN2CCCN(Cc3cccc(F)c3)CC2)cc1 [TCMDC-136404] | -18.08 | 
N#Cc1ccc(CN2CCCN(Cc3cccc(NC(=O)c4ccc(-c5ccccc5)cc4)c3)CC2)cc1 [TCMDC-141838] | 91.89 | 
Cc1ccc(CC(C)NC[C@H](O)c2cccc(Cl)c2)cc1 (stereo partly drawn) [TCMDC-131477] |  | 11.62
CCOP(=O)(OCC)c1ccc(OC)c(-c2ccc[nH]2)c1 [TCMDC-139023] | 22.96 | 
COC(=O)/C=C/C(=O)N[C@@H]1CC[C@@]2(O)[C@H]3Cc4ccc(O)c5c4[C@@]2(CCN3CC2CC2)[C@H]1O5 [TCMDC-125875] | 50.91 | 
C#CCN1CCC2=C(C1)c1c(O)cc(C(C)CCCc3ccc(F)cc3)cc1OC2(C)C (stereo not drawn) [TCMDC-124277] | -40.47 | 
O=C(/C=C/c1ccc(Cl)c(Cl)c1)NCCCCCN1CCCN(C(=O)Nc2ccc(C(F)(F)F)cc2)CC1 [TCMDC-135757] | 8.096 | 
Cc1cc(C)c(CC(C)NCC(O)c2cccc(C(F)(F)F)c2)c(C)c1 (stereo not drawn) [TCMDC-131460] | -4.216 | 
C[C@@H](CC1CCCCC1)NCc1ccccc1O [TCMDC-140305] | 71.87 | 
CCN(CC)CCOC(=O)C(OC)(c1ccccc1)c1ccccc1 [TCMDC-131779] | 18.56 | 
Cc1ccc(CC(C)NCC(O)c2cccc(C(F)(F)F)c2)c(C)c1 (stereo not drawn) [TCMDC-131465] | -0.5645 | 
CSc1ccc(C[C@@H](C)NC[C@H](O)c2cccc(Cl)c2)cc1 [TCMDC-131507] | 10.96 | 
CNCCCN(C)C(=O)Oc1c(Br)c(C)nc(C)c1-c1ccc(Oc2ccc(OC(F)(F)F)cc2)cc1 [TCMDC-132416] | 117.8 | 
CNCCN(C)C(=O)Oc1c(Br)c(C)nc(C)c1-c1ccc(Oc2ccc(OC(F)(F)F)cc2)cc1 [TCMDC-137377] | 86.68 | 
CNCCN(C)C(=O)Oc1c(Cl)c(C)nc(C)c1-c1ccc(Oc2ccc(OC(F)(F)F)cc2)cc1 [TCMDC-137384] | 42.19 | 
Cc1nc(C)c(-c2ccc(Oc3ccc(OC(F)(F)F)cc3)cc2)c(OC(=O)N(CCNC(C)C)C(C)C)c1Br [TCMDC-132417] | 109 | 
COc1ccc(CC(C)NCC(O)c2cccc(Cl)c2)cc1C (stereo not drawn) [TCMDC-131505] | 13.45 | 
CCc1ccc(CC(C)NCC(O)c2ccccc2)cc1 (stereo not drawn) [TCMDC-131463] | 17.08 | 
CN1CC(c2ccc(Cl)c(Cl)c2)OC1=N (stereo not drawn) [TCMDC-137454] | 1.442 | 
Cc1ccc(CC(C)NCC(O)c2cccc(C#N)c2)cc1 (stereo not drawn) [TCMDC-131451] | 40.18 | 
CCC1(C)CC(CCNCc2ccccc2O)(c2ccc(C)cc2)CCO1 (stereo not drawn) [TCMDC-124003] | 4.575 | 
COCCSc1ccc(CC(C)NCC(O)c2cccc(Cl)c2)cc1 (stereo not drawn) [TCMDC-131513] | 22.33 | 
CCCCCCCCCCS(=O)(=O)N[C@H](COCc1cccc(Oc2ccccc2)c1)COP(=O)(O)OC [TCMDC-131877] | 13.38 | 
CC(C)CCN1C(=O)C(NC(=O)Oc2ccccc2)C(=O)N(CC23CC4CC(CC(C4)C2)C3)c2ccccc21 (stereo not drawn) [TCMDC-137160] | -43.48 | 

SMILES | % Inhibition (48 h, 5 µM; inhibitor) [%] | % Inhibition (48 h, 5 µM, inhibitor) [%]
CCCC(=O)c1c(O)c2ccccc2oc1=O [TCMDC-123881] | 11.83 | 
Cc1ccc(C[C@@H](C)NC[C@H](O)c2cccc(C(F)(F)F)c2)cc1 [TCMDC-131449] | 8.152 | 
[O-]c1n[n+](C2CCCCC2)no1 [TCMDC-138090] | 57.64 | 
CCOC(C(=O)OCCN(C(C)C)C(C)C)(c1ccccc1)c1ccccc1 [TCMDC-131391] | -28.65 | 
COc1ccc(C[C@@H](C)NC[C@H](O)c2cccc(Cl)c2)cc1F [TCMDC-131516] |  | 9.097
Cc1cccc(N2CCN(Cc3cc(Cl)ccc3O)CC2)c1C [TCMDC-123718] | -35.86 | 
Oc1cc2c(cc1CN1CCN(Cc3ccccc3)CC1)CCC2 [TCMDC-125104] | 73.14 | 
Cc1ccc(C)c(N2CCN(Cc3ccccc3O)CC2)c1 [TCMDC-123518] | 7.065 | 
COc1ccc(O)c(CN2CCN(c3cc(C)ccc3C)CC2)c1 [TCMDC-124056] | 6.084 | 
CCN(CC)CCN1C(=O)C(O)(c2ccccc2Cl)c2c1cc(C(N)=O)cc2C(F)(F)F (stereo not drawn) [TCMDC-133544] | 37.34 | 
COc1ccc(CC(C)NCC(O)c2cccc(Br)c2)cc1 (stereo not drawn) [TCMDC-131496] | 20.1 | 
COc1ccc(C[C@@H](C)NC[C@H](O)c2cccc(Cl)c2)cc1F [TCMDC-131502] |  | 8.677
CCCCOC(C(=O)OCC1CCCN1C)(c1ccccc1)c1ccccc1 (stereo not drawn) [TCMDC-131730] | -23.33 | 
COC(C(=O)OCCC1CCCN1C)(c1ccccc1)c1ccccc1 (stereo not drawn) [TCMDC-131780] | 73.28 | 
CCOC(C(=O)OCC1CCCN1C(C)C)(c1ccccc1)c1ccccc1 (stereo not drawn) [TCMDC-131750] | -3.502 | 
COC(C(=O)OCCC1CCCN1C)(c1ccccc1)C1CCCCC1 (stereo not drawn) [TCMDC-131374] | 34.4 | 
CCOC(C(=O)OCC1CCCN1C)(c1ccccc1)c1ccccc1 (stereo not drawn) [TCMDC-131676] | 62.64 | 
CCOC(C(=O)OCC1CCCN(C)C1)(c1ccccc1)c1ccccc1 (stereo not drawn) [TCMDC-131382] | 13.79 | 
Cc1ccc(CC(C)NCC(O)c2cccc(Br)c2)cc1 (stereo not drawn) [TCMDC-131444] | 5.106 | 
CCN(CC)CCN1C(=O)C(O)(c2ccccc2Cl)c2c1cc(C#N)cc2C(F)(F)F (stereo not drawn) [TCMDC-132583] | -22.22 | 
CCCCCC(C)C(C)c1cc(OC(N)=O)c2c(c1)OC(C)(C)C=C2c1ccncc1 (stereo not drawn) [TCMDC-131796] | -24.09 | 
O=P(O)(O)Oc1c(Br)cc(Br)cc1-c1cc(Br)cc(Br)c1O [TCMDC-131736] | 1.085 | 
COc1ccccc1CC(C)NCC(O)c1cccc(Cl)c1 (stereo not drawn) [TCMDC-131497] | -23.86 | 
COc1cc(NCCCNC(=O)c2cn(Cc3ccccc3)c3ccccc23)nc2ccccc12 [TCMDC-140140] | 60.42 | 
